Results taken from PubChem BioAssay (Tox21).
Results filed as inconclusive are left out. The source made the active and inactive calls. Unless noted, the call rests on the fitted dose curve; in most records, active means well fitted curve in the direction sought with a large enough effect in the repeat runs; inconclusive means weak or mixed curves; inactive means no such curve, though single readings can be large; an effect the other way counts as inactive or inconclusive.

Legend:
[1] = qHTS assay to identify small molecule antagonists of the estrogen related receptor signaling pathway with the pleiotropic PPARgamma coactivator (PGC) from Tox21 10K library - cell viability counter screen (AID 1224840; active means well fitted cell-killing curve with a large enough effect in the repeat runs, not every such curve was filed as active; further: nearly all actives have a fitted effect of over 40% in size)
Outline: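 PGC/ERR cells, 2,000/well; 6 h pre-incubation 37 C/5% CO2; cpd in DMSO via pin tool; 17.5 h 37 C; CellTiter-Fluor, 30 min; fluorescence.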

[2] = target: Thyrotropin receptor (Homo sapiens) (UniProt P16473); test: qHTS assay to identify small molecule agonists of the thyroid stimulating hormone receptor (TSHR) signaling pathway (AID 1224843; calls by dose curve; further: nearly all actives have a fitted effect of over 45% in size)
Outline: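 Cell line HEK293 with TSHR; density 800/well. Exposure 30 min RT. Readout HTRF cAMP (cAMP-d2/anti-cAMP-cryptate), 1 h RT before reading.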

[3] = qHTS assay to identify small molecule agonists of the hypoxia (HIF-1) signaling pathway - cell viability counter screen (AID 1224844; calls by dose curve; further: nearly all actives have a fitted effect of over 50% in size)
Outline: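 ME-180 HRE-bla cells, 2,000/well, 0.5% dialyzed FBS; 5 hr settle, 17 hr compound at 37C/5% CO2; CCF4-AM reporter read first, then CellTiter-Glo luminescence after 30 min RT.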

[4] = qHTS assay to identify small molecule agonists of H2AX (AID 1224845; active means well fitted activation curve with a large enough effect in the signal ratio in the repeat runs, not every such curve was filed as active; the % refers to the signal ratio)
Outline: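 Wild-type CHO-K1 cells plated overnight, then exposed 3 hr at 37C to compounds at 15 concentrations (0.76% DMSO). Lysed, then HTRF anti-pH2AX(S139)-cryptate/anti-H2AX-d2 detection after 24 hr at room temperature; emissions 665 and 620 nm.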

[5] = qHTS assay to identify small molecule agonists of H2AX - cell viability counter screen (AID 1224847; calls by dose curve; further: top concentration of the series differs between compounds; nearly all actives have a fitted effect of over 30% in size)
Outline: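 Cells plated first: CHO-K1, 1000 per well in 10% FBS medium, incubated overnight at 37C. Then 15-point compound titration added (final DMSO 0.76%) for 3 hr. Finally CellTiter-Glo added and luminescence read.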

[6] = qHTS RealTime-Glo MT Cell Viability Assay in HepG2 cells - 24 hour (AID 1224867); further: nearly all actives have a fitted effect of over 50% in size
Outline: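 Viability was tracked continuously by NanoLuc luminescence from prosubstrate reduced by living HepG2 cells, at successive time points over 40 h of compound exposure. Cells with reagent were preincubated 5 h at 37 °C before compound addition.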

[7] = A CellTox Green Cytotoxicity Assay to monitor cytotoxicity in HEK293 cells - 0 hour (AID 1224869); further: nearly all actives have a fitted effect of over 50% in size
Outline: (§1)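 Nonlytic real-time cytotoxicity: HEK293 + CellTox Green reagent plated, 5 h preincubation, pintool compound addition (23 nL in DMSO), 37 C for 40 h, fluorescence measured at successive time points.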

[8] = qHTS RealTime-Glo MT Cell Viability Assay in HepG2 cells - 40 hour (AID 1224870); further: nearly all actives have a fitted effect of over 50% in size
Outline: (§2)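 HepG2 cells mixed with RealTime-Glo MT reagents (NanoLuc plus cell-permeant prosubstrate) were seeded at 600 cells/well, incubated 5 h at 37 C/5% CO2, then pinned with compounds in DMSO; nonlytic luminescence tracked viability during 40 h treatment.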

[9] = A CellTox Green Cytotoxicity Assay to monitor cytotoxicity in HEK293 cells - 40 hour (AID 1224871); further: nearly all actives have a fitted effect of over 45% in size
Outline: as §1

[10] = qHTS RealTime-Glo MT Cell Viability Assay in HepG2 cells - 8 hour (AID 1224873); further: nearly all actives have a fitted effect of over 55% in size
Outline: as §2

[11] = A CellTox Green Cytotoxicity Assay to monitor cytotoxicity in HEK293 cells - 24 hour (AID 1224875); further: series mostly up to about 77 µM; nearly all actives have a fitted effect of over 45% in size
Outline: as §1

[12] = qHTS RealTime-Glo MT Cell Viability Assay in HEK293 cells - 32 hour (AID 1224868)
Outline: (§3)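 Viability tracked continuously by luminescence as live cells reduce a prosubstrate for NanoLuc; HEK293 cells preincubated 5 h, compound-treated at 37 C, and read at 0, 8, 16, 24, 32 and 40 h.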

[13] = qHTS RealTime-Glo MT Cell Viability Assay in HEK293 cells - 16 hour (AID 1224872)
Outline: as §3

[14] = qHTS RealTime-Glo MT Cell Viability Assay in HEK293 cells - 40 hour (AID 1224874); conditions: RealTime-Glo luminescence; max response: stronger effect = lower value; further: nearly all actives have a fitted effect of over 50% in size
Outline: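 Cells were seeded together with NanoLuc luciferase and a prosubstrate that viable cells reduce to a luciferase substrate. After a 5 h incubation at 37 C/5% CO2, compounds were added and luminescence was measured repeatedly during 40 h of treatment.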

[15] = qHTS assay to identify small molecule agonists of the hypoxia (HIF-1) signaling pathway (AID 1224846; active means well fitted activation curve with a large enough effect in the signal ratio in the repeat runs, not every such curve was filed as active; the % refers to the signal ratio)
Outline: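 Cell line: CellSensor HRE-bla ME-180; 2,000 cells/well; 0.5% dialyzed FBS; 5 h preincubation; DMSO compound pin transfer; 17 h, 37C, 5% CO2; CCF4-AM added; bla FRET signal scored for activation.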

[16] = qHTS assay to identify small molecule antagonists of the estrogen related receptor (ERR) signaling pathway from Tox21 library (AID 1224848); further: nearly all actives have a fitted effect of over 50% in size
Outline: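 Screening used an ERR reporter line supplied by NTP, exposed for 18 h at 37 C to library compounds delivered in DMSO. Signal was luciferase luminescence developed with ONE-Glo at room temperature for 30 min.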

[17] = qHTS assay to identify small molecule agonists of the estrogen related receptor (ERR) signaling pathway from Tox21 library (AID 1224849; calls by dose curve; further: nearly all actives have a fitted effect of over 15% in size)
Outline: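 ERR cells, 6 h pre-incubation 37 C/5% CO2; cpd in DMSO pinned; 18 h 37 C; ONE-Glo added, 30 min RT; luminescence read. Agonist mode, qHTS.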
On the % scale 0 is the no-effect control and ±100 the full control effect.

Thyrotropin receptor (Homo sapiens), sequence (P16473 whole entry, looked up): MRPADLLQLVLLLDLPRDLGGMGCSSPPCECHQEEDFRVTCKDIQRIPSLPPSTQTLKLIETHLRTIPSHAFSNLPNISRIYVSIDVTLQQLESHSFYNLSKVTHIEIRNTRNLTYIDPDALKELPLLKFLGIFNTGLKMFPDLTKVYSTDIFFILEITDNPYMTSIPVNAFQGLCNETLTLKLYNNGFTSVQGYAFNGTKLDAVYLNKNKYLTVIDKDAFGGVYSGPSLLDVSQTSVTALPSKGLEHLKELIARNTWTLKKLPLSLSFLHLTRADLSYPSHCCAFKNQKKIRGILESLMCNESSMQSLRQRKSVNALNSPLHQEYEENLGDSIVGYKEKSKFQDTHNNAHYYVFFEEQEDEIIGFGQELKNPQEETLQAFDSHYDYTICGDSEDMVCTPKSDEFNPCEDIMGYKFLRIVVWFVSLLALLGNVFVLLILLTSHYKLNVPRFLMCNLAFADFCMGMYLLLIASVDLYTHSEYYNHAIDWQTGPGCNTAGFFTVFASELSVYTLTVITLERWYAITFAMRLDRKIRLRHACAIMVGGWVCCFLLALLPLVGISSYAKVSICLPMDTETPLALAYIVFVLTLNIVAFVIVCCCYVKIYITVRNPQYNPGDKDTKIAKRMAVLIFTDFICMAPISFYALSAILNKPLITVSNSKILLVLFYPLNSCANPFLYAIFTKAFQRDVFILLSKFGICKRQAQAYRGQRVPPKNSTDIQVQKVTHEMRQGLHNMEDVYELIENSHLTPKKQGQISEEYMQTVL

c1ccc(CNc2ncnc3nc[nH]c23)cc1
inactive: outcome [1] | outcome [2] | outcome [3] | outcome [4] | Potency [5] | outcome [6] | Potency [7] | outcome [8] | Potency [9] | outcome [10] | Potency [11]

CC(=O)OC(C(=O)c1ccccc1)c1ccccc1 (configuration not stated)
inactive: outcome [1] | outcome [2] | outcome [3] | outcome [4] | Potency [5] | outcome [6] | Potency [7] | outcome [8] | Potency [9] | outcome [10] | Potency [11]

Nc1ccc(S(=O)(=O)NC(=O)c2ccccc2)cc1
inactive: outcome [1] | outcome [2] | outcome [3] | Potency [5] | outcome [6] | Potency [12] | Potency [7] | Potency [9] | Potency [13] | outcome [10] | max response [14] 2.96% | Potency [11]

OCCCCCCCl
inactive: outcome [1] | outcome [2] | outcome [3] | outcome [4] | Potency [5] | outcome [6] | Potency [12] | Potency [7] | outcome [8] | Potency [9] | Potency [13] | outcome [10] | max response [14] -5.21% | Potency [11]

COc1cc2c3cc1Oc1cc(ccc1O)C[C@@H]1c4c(cc(OC)c(O)c4Oc4ccc(cc4)C[C@@H]3N(C)CC2)CC[N+]1(C)C
inactive: outcome [1] | outcome [2] | outcome [3] | outcome [4] | Potency [5] | outcome [6] | Potency [12] | Potency [7] | outcome [8] | Potency [9] | Potency [13] | outcome [10] | max response [14] 3.06% | Potency [11]

CCCCC/C=C/CC(=O)OC
inactive: outcome [1] | outcome [2] | outcome [3] | outcome [4] | Potency [5] | outcome [6] | Potency [12] | Potency [7] | outcome [8] | Potency [9] | Potency [13] | outcome [10] | max response [14] -0.743% | Potency [11]

CC(C)CCO
inactive: outcome [1] | outcome [2] | outcome [4] | Potency [12] | Potency [7] | outcome [8] | Potency [9] | Potency [13] | max response [14] 3.55% | Potency [11]

O=C(CN1CCN(Cc2ccc3c(c2)OCO3)CC1)N1c2ccccc2Sc2ccccc21
inactive: outcome [1] | outcome [2] | outcome [3] | outcome [4] | outcome [15] | outcome [6] | Potency [7] | outcome [8] | Potency [9] | Potency [13] | outcome [10] | Potency [11]

C[N+](C)(C)CC(O)CCl (configuration not stated)
inactive: outcome [1] | outcome [2] | outcome [3] | outcome [4] | Potency [5] | outcome [6] | Potency [12] | Potency [7] | outcome [8] | Potency [9] | Potency [13] | outcome [10] | max response [14] -4.6% | Potency [11]

C=C[C@@H](C)CCC=C(C)C
inactive: outcome [1] | outcome [2] | outcome [3] | outcome [4] | Potency [5] | outcome [6] | Potency [12] | Potency [7] | outcome [8] | Potency [9] | Potency [13] | outcome [10] | max response [14] 9.85% | Potency [11]

CCCCCC(=O)OCC
inactive: outcome [1] | outcome [2] | outcome [3] | outcome [4] | Potency [5] | outcome [6] | Potency [12] | Potency [7] | outcome [8] | Potency [9] | Potency [13] | outcome [10] | max response [14] 5.39%

O=C(O)c1ccccc1C(=O)OCc1ccccc1
inactive: outcome [1] | outcome [3] | outcome [4] | outcome [15] | Potency [5] | outcome [6] | Potency [12] | Potency [7] | outcome [8] | Potency [9] | Potency [13] | outcome [10] | max response [14] 3.76% | Potency [11]

O=S(=O)(O)c1cc(O)ccc1O
inactive: outcome [1] | outcome [2] | outcome [3] | Potency [16] | outcome [17] | outcome [6] | Potency [12] | Potency [7] | outcome [8] | Potency [9] | Potency [13] | outcome [10] | max response [14] 9.53% | Potency [11]

Cc1oc(=O)oc1CN1CCN(c2cc3c(cc2F)c(=O)c(C(=O)O)c2n3C(C)S2)CC1 (configuration not stated)
inactive: outcome [1] | outcome [2] | outcome [3] | outcome [4] | Potency [5] | outcome [6] | Potency [12] | Potency [7] | outcome [8] | Potency [9] | Potency [13] | outcome [10] | max response [14] 5.9% | Potency [11]

SCCSCCS
inactive: outcome [1] | outcome [2] | outcome [3] | outcome [4] | outcome [15] | outcome [6] | Potency [12] | Potency [7] | outcome [8] | Potency [9] | Potency [13] | outcome [10] | max response [14] -1.15% | Potency [11]

CCCCCCCCCCCCC
inactive: outcome [1] | outcome [2] | outcome [3] | outcome [4] | outcome [15] | outcome [6] | Potency [12] | Potency [7] | outcome [8] | Potency [9] | Potency [13] | outcome [10] | max response [14] 7.99% | Potency [11]

CC1(N)CCC(C(C)(C)N)CC1 (configuration not stated)
inactive: outcome [1] | outcome [2] | outcome [3] | outcome [4] | Potency [5] | outcome [6] | Potency [12] | Potency [7] | outcome [8] | Potency [9] | Potency [13] | outcome [10] | max response [14] -1.45% | Potency [11]

CCOC(=O)CC#N
inactive: outcome [1] | outcome [2] | outcome [3] | outcome [4] | outcome [15] | outcome [6] | Potency [12] | Potency [7] | outcome [8] | Potency [9] | Potency [13] | outcome [10] | max response [14] -0.316% | Potency [11]
